Calls of active or inactive are those of the source. The calls were made as follows: active = hit-call score of the fitted dose curve at least 0.9, where 1 is the maximum; inactive = score below 0.9.
How the values were obtained:
Conditions in all cases: mRNA level, 48 h; actives raise or lower the signal
[1] = read-out: catalase (CAT), CAT (gene 847); assay: LTEA_HepaRG_CAT: Life Technologies and Expression Analysis (LTEA) Assay for catalase (CAT) using HepaRG (AID 2283452)
Outline: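 Expression of CAT was quantified by TaqMan qRT-PCR with ACTB/GAPDH/POLR2A normalization after 48 h chemical exposure of HepaRG. Eight-point half-log series, top 100 uM, in 0.5% DMSO; gain or loss fitted against vehicle.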

[2] = read-out: flavin-containing dimethylaniline monooxygenases 3 (FMO3), FMO3 (gene 2328); assay: LTEA_HepaRG_FMO3: Life Technologies and Expression Analysis (LTEA) Assay for flavin-containing dimethylaniline monooxygenases 3 (FMO3) using HepaRG (AID 2283453);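 as to AC50: differentiated human HepaRG liver cells in serum-free induction medium; FMO3 transcript by TaqMan qRT-PCR normalized to ACTB GAPDH and POLR2A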
Outline: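 HepaRG, 48 h exposure, 8-pt half-log series from 100 uM, 0.5% DMSO vehicle, duplicates; FMO3 transcript by Fluidigm TaqMan qRT-PCR, housekeeping-normalized; gain/loss fit vs DMSO.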

[3] = read-out: Cytochrome P450 (CYP1A1), CYP1A1 (gene 1543); assay: LTEA_HepaRG_CYP1A1: Life Technologies and Expression Analysis (LTEA) Assay for Cytochrome P450 (CYP1A1) using HepaRG (AID 2283454)
Outline: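 CYP1A1 transcript levels measured by Fluidigm qRT-PCR against three housekeeping genes, 48 h after chemical dosing of human HepaRG cells (highest concentration 100 uM, half-log steps, 0.5% DMSO vehicle). Gain or loss of signal fitted relative to DMSO.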

[4] = read-out: CFLAR gene, CFLAR (gene 8837); assay: LTEA_HepaRG_CFLAR: Life Technologies and Expression Analysis (LTEA) Assay for CFLAR gene using HepaRG (AID 2283455)
Outline: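 HepaRG, 48 h exposure, 8-pt conc-response (100 uM top, half-log), 0.5% DMSO vehicle, duplicates. CFLAR expression by qRT-PCR; ACTB/GAPDH/POLR2A normalization; gain or loss fit vs DMSO baseline.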

[5] = read-out: Forkhead box O1 (FOXO1), FOXO1 (gene 2308); assay: LTEA_HepaRG_FOXO1: Life Technologies and Expression Analysis (LTEA) Assay for Forkhead box O1 (FOXO1) using HepaRG (AID 2283456)
Outline: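 Readout is FOXO1 transcript level by multiplexed qRT-PCR against three housekeeping genes, curve-fitted in both directions relative to 0.5% DMSO vehicle. Human HepaRG cultures received chemicals for 48 h, up to 100 uM in half-log steps.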

[6] = read-out: growth arrest and DNA damage 45 (GADD45A), GADD45A (gene 1647); assay: LTEA_HepaRG_GADD45A: Life Technologies and Expression Analysis (LTEA) Assay for growth arrest and DNA damage 45 (GADD45A) using HepaRG (AID 2283458)
Outline: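 Human HepaRG liver cells are treated in duplicate for 48 h with chemicals in 0.5% DMSO, highest concentration 100 uM. Expression is read by qRT-PCR and analyzed in both directions against vehicle.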

[7] = read-out: Forkhead box O3 (FOXO3), FOXO3 (gene 2309); assay: LTEA_HepaRG_FOXO3: Life Technologies and Expression Analysis (LTEA) Assay for Forkhead box O3 (FOXO3) using HepaRG (AID 2283459)
Outline: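 HepaRG, 48 h post-dose; 8 conc., half-log from 100 uM, 0.5% DMSO, duplicates; serum-free induction medium. Readout: FOXO3 mRNA, TaqMan qRT-PCR, housekeeping-normalized. Bidirectional curve fit vs DMSO baseline.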

[8] = read-out: ABC Transporter (ABCB1), ABCB1 (gene 5243); assay: LTEA_HepaRG_ABCB1: Life Technologies and Expression Analysis (LTEA) Assay for ABC Transporter (ABCB1) using HepaRG (AID 2283460)
Outline: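 Expression of ABCB1 was quantified by qRT-PCR against three housekeeping genes after human HepaRG cultures received test chemicals for 48 hours. Concentrations spanned eight half-log steps topping at 100 uM in 0.5% DMSO; gain or loss of signal was fitted relative to vehicle.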

[9] = read-out: growth arrest and DNA damage 45 (GADD45B), GADD45B (gene 4616); assay: LTEA_HepaRG_GADD45B: Life Technologies and Expression Analysis (LTEA) Assay for growth arrest and DNA damage 45 (GADD45B) using HepaRG (AID 2283461)
Outline: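 Transcript level quantified by Fluidigm TaqMan qRT-PCR with three housekeeping genes for normalization, analyzed for up- or down-regulation against 0.5% DMSO. HepaRG cultures dosed 48 h at eight half-log concentrations up to 100 uM, duplicates.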

[10] = read-out: ABC Transporter (ABCC3), ABCC3 (gene 8714); assay: LTEA_HepaRG_ABCC3: Life Technologies and Expression Analysis (LTEA) Assay for ABC Transporter (ABCC3) using HepaRG (AID 2283462)
Outline: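 Transcript level by TaqMan qRT-PCR, normalised to three housekeeping genes, fitted in both directions relative to vehicle. Chemicals tested in duplicate at eight half-log concentrations up to 100 uM for 48 h on HepaRG cells (0.5% DMSO).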

[11] = read-out: ABC Transporter (ABCB11), ABCB11 (gene 8647); assay: LTEA_HepaRG_ABCB11: Life Technologies and Expression Analysis (LTEA) Assay for ABC Transporter (ABCB11) using HepaRG (AID 2283463)
Outline: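 ABCB11 transcript levels are read by Fluidigm TaqMan qRT-PCR after 48 h chemical treatment of human HepaRG cells. Concentrations span 100 uM downward in half-log steps with 0.5% DMSO; gain or loss is fitted against DMSO controls.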

[12] = read-out: ABC Transporter (ABCC2), ABCC2 (gene 1244); assay: LTEA_HepaRG_ABCC2: Life Technologies and Expression Analysis (LTEA) Assay for ABC Transporter (ABCC2) using HepaRG (AID 2283464)
Outline: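 Endpoint is ABCC2 transcript level from qRT-PCR, normalized to three housekeeping genes and fitted bidirectionally relative to DMSO. Human HepaRG cells received test chemical for 48 h at up to 100 uM (8 points, half-log steps, 0.5% DMSO), duplicate wells.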

[13] = read-out: Broad substrate specificity ATP-binding cassette transporter ABCG2 (Homo sapiens) (UniProt Q9UNQ0); assay: LTEA_HepaRG_ABCG2: Life Technologies and Expression Analysis (LTEA) Assay for ABC Transporter (ABCG2) using HepaRG (AID 2283465)
Outline: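 Read-out is ABCG2 mRNA induction or loss quantified by qRT-PCR after 48 h chemical treatment of human HepaRG cells, normalized to three housekeeping genes. Concentrations reached 100 uM top in half-log steps; fitting was bidirectional against 0.5% DMSO.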

[14] = read-out: ATP-citrate lyase (ACLY), ACLY (gene 47); assay: LTEA_HepaRG_ACLY: Life Technologies and Expression Analysis (LTEA) Assay for ATP-citrate lyase (ACLY) using HepaRG (AID 2283466)
Outline: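 HepaRG, 48 h exposure, 8-pt half-log dilutions (top 100 uM), 0.5% DMSO. Readout: ACLY mRNA, TaqMan qRT-PCR, housekeeping-normalized (ACTB/GAPDH/POLR2A). Bidirectional curve fit vs DMSO.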

[15] = read-out: Peroxisomal acyl-coenzyme A oxidase 1 (ACOX1) gene, ACOX1 (gene 51); assay: LTEA_HepaRG_ACOX1: Life Technologies and Expression Analysis (LTEA) Assay for Peroxisomal acyl-coenzyme A oxidase 1 (ACOX1) gene using HepaRG (AID 2283467)
Outline: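 Measured by qRT-PCR against three housekeeping genes: ACOX1 transcript change in human HepaRG cells after 48 h dosing. Concentrations ran up to 100 uM in half-log steps. Curves were fitted bidirectionally relative to 0.5% DMSO.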

[16] = read-out: Alkaline Phosphatase, Placental (ALPP) gene, ALPP (gene 250); assay: LTEA_HepaRG_ALPP: Life Technologies and Expression Analysis (LTEA) Assay for Alkaline Phosphatase, Placental (ALPP) gene using HepaRG (AID 2283468);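 as to AC50: differentiated human HepaRG liver cells in serum-free induction medium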
Outline: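 ALPP transcript level, measured by qRT-PCR and normalized to three housekeeping genes (ACTB, GAPDH, POLR2A), after 48 h dosing of differentiated HepaRG in serum-free induction medium. Top concentration 100 uM with half-log dilutions (8 points, 0.5% DMSO, duplicates); bidirectional fitting relative to DMSO.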

[17] = read-out: Bcl-2 (BAD) gene, BAD (gene 572); assay: LTEA_HepaRG_BAD: Life Technologies and Expression Analysis (LTEA) Assay for Bcl-2 (BAD) gene using HepaRG (AID 2283469)
Outline: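 BAD transcript change, measured by qRT-PCR against three housekeeping genes and fitted in both directions relative to 0.5% DMSO, after 48 h chemical treatment of human HepaRG liver cells at concentrations up to 100 uM.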

[18] = read-out: Bcl-2 (BAX) gene, BAX (gene 581); assay: LTEA_HepaRG_BAX: Life Technologies and Expression Analysis (LTEA) Assay for Bcl-2 (BAX) gene using HepaRG (AID 2283470)
Outline: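 Concentration-response endpoint fitted in both directions relative to 0.5% DMSO vehicle. Human HepaRG cultures receive test chemicals for 48 h at up to 100 uM; BAX mRNA is quantified by qRT-PCR against housekeeping genes.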

[19] = read-out: adenosine kinase (ADK) gene, ADK (gene 132); assay: LTEA_HepaRG_ADK: Life Technologies and Expression Analysis (LTEA) Assay for adenosine kinase (ADK) gene using HepaRG (AID 2283471)
Outline: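 HepaRG (human liver), 48 h chemical exposure, 8-pt half-log series, top 100 uM, 0.5% DMSO vehicle. Readout: ADK mRNA by qRT-PCR vs housekeeping genes; bidirectional curve fit relative to DMSO baseline.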

Measured: AC50

Chain of Broad substrate specificity ATP-binding cassette transporter ABCG2 (Homo sapiens) (Q9UNQ0 whole entry, looked up): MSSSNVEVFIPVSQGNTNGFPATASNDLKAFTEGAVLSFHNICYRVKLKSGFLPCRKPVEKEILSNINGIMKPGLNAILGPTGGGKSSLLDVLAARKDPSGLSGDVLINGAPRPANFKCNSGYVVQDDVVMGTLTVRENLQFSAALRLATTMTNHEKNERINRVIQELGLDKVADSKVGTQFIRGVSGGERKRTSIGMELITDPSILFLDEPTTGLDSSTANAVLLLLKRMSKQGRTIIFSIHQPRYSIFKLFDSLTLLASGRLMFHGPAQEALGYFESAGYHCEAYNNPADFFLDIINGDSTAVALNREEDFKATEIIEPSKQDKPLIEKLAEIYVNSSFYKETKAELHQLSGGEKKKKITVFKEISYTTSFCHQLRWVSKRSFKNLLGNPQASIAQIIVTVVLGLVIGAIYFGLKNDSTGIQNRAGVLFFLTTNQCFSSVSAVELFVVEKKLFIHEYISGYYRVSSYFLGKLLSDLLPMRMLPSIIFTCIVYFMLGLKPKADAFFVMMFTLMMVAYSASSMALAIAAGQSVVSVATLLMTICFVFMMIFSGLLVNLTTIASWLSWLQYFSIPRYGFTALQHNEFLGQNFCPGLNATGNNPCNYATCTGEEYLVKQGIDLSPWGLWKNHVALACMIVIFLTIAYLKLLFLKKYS

CCOc1cccc(C2(N3CCN(c4ccccc4)CC3)CCC(C)CC2)c1 (stereo unspecified)
inactive: [1] | [2] | [4] | [5] | [6] | [7] | [8] | [9] | [10] | [11] | [12] | [13] | [14] | [15] | [16] | [17] | [18] | [19]
active: [3] 35.9 µM

OCCCl
inactive: [1] | [2] | [3] | [4] | [5] | [6] | [7] | [8] | [9] | [10] | [11] | [12] | [13] | [14] | [15] | [16] | [17] | [18] | [19]

N#CC(Br)Br
inactive: [1] | [2] | [3] | [5] | [6] | [7] | [8] | [9] | [10] | [11] | [12] | [13] | [14] | [15] | [16] | [17] | [18] | [19]

CCC[CH2][Sn]([Cl])([CH2]CCC)[CH2]CCC
inactive: [7] | [9] | [10] | [14] | [17] | [19]
active: [1] 1.66 µM | [2] 2.31 µM | [3] 2.35 µM | [4] 4.12 µM | [5] 18.8 µM | [6] 50 µM | [8] 3.21 µM | [11] 2.06 µM | [12] 3.8 µM | [13] 1.49 µM | [15] 3.11 µM | [16] 3.79 µM | [18] 1.72 µM

CC(C)(C)C(O)(CCc1ccc(Cl)cc1)Cn1cncn1 (stereo unspecified)
inactive: [1] | [5] | [6] | [7] | [9] | [10] | [11] | [12] | [13] | [15] | [17] | [18] | [19]
active: [2] 76.7 µM | [3] 6.47 µM | [8] 3.45 µM | [14] 6.24 µM | [16] 80.3 µM

Nc1cc(Cl)cc(C(=O)O)c1Cl
active: [3] 63.4 µM
inactive: [1] | [2] | [5] | [6] | [7] | [8] | [9] | [10] | [11] | [12] | [13] | [14] | [15] | [16] | [17] | [18] | [19]

Source: PubChem BioAssay (EPA / NIEHS)
